Values without a mark were called inactive. Records with an inconclusive call do not appear. Active and inactive are the calls of the source. Unless noted, calls follow the shape of the dose curve; as a rule, active = well fitted curve in the direction sought with a large enough effect; inconclusive = small, poorly fitted or top-dose-only effect, or another doubt; inactive = no such curve, though single readings can be large; an effect the other way counts as inactive or inconclusive.

The nature of experiment [1]: qHTS assay for measurement of the activity of small molecule inhibitors on Zika virus induced Caspase-3 activity in human iPSC derived neural progenitor cells (hNPCs) (AID 1224857). Also: nearly all actives have a fitted effect of over 65% in size. The method, boiled down: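 Quantitative HTS format: human iPSC neural progenitors, 1 h compound pretreatment, ZIKV 2 FFU/cell for 6 h at 37 C. Percent inhibition derived from luminescent caspase-3/7 signal between uninfected and infected controls.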

Experiment [2] is described as follows: qHTS assay for measurement of the activity of small molecule inhibitors on Zika virus induced Caspase-3 activity in human astrocytoma cells (AID 1224859). The method, boiled down: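 Readout is luminescence from Caspase-Glo 3/7 added after a 6 h ZIKV infection (2 FFU/cell) of compound-pretreated (1 h) SNB-19 cells; data expressed as % inhibition versus uninfected and infected wells.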

Experiment [3] can be described thus: qHTS assay to identify small molecule inhibitors of chordoma cells - UCH-2 (AID 1259356). (qHTS replaces the single test concentration by a dilution series.)
The nature of experiment [4]: P-glycoprotein substrates identified in KB-3-1 adenocarcinoma cell line, qHTS therapeutic library screen (AID 1346986). Also: nearly all actives have a fitted effect of over 60% in size. The note with it: KB-3-1 parental cells viability, CellTiter-Glo, 72 h; at 44.5 µM (top of the series). The method, boiled down:
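Using luminescence to quantify ATP, parental and P-gp-overexpressing KB cells were compared after 72 h compound titration. KB-8-5-11 was also run with the P-gp inhibitor tariquidar.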

A short description of experiment [5]: P-glycoprotein substrates identified in KB-8-5-11 adenocarcinoma cell line, qHTS therapeutic library screen (AID 1346987). Also: nearly all actives have a fitted effect of over 65% in size. Also: potency is read from the fitted curve at half-maximal effect. The method, boiled down:
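In this qHTS, P-gp-rich KB-8-5-11 cells received library compounds across a concentration range. Viability was quantified by luminescence after 72 h at 37 degree C.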

The nature of experiment [6]: NS1 protein of Zika virus - qHTS assay to identify small molecule inhibitors in human HEK 293 cells (AID 1347053). Also: nearly all actives have a fitted effect of over 55% in size. The method, boiled down:
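Compound-treated (1 h pre-infection) HEK 293 cells infected with ZIKV MR766, MOI = 0.5; after 24 h at 37 C, NS1 read by TR-FRET; data normalized to uninfected and infected controls.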

A short description of experiment [7]: qHTS of pediatric cancer cell lines to identify multiple opportunities for drug repurposing: Primary screen for TC32 cells (AID 1347089). Also: nearly all actives have a fitted effect of over 60% in size. Also: potency is read from the fitted curve at half-maximal effect. The method, boiled down: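 Measured quantity: luminescence from CellTiter-Glo, reflecting metabolically active TC32 cells following 48 h of compound. Curves came straight from multi-point titrations, with 8 or 11 points in primary and 11 in confirmatory screening.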

For experiment [8], the target named is Atrial natriuretic peptide receptor 1 (Homo sapiens) (UniProt P16066). Description: Natriuretic polypeptide receptor (hNpr1) antagonism - Pilot screen (AID 1347049; calls by dose curve;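 also: HEK293 cells with hNpr1 and GloSensor cGMP luciferase stimulated by 0.1 nM hNppA; agonist-evoked cGMP luminescence read 20 min after hNppA addition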). The method, boiled down: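 Cells expressing receptor plus cGMP biosensor are seeded and incubated overnight at 37C, then loaded with GloSensor reagent (2% final) at room temperature for 2 h. Library compounds go on for 30 min. A pre-read precedes agonist (hNppA, 0.1 nM final) and a 20-min readout.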

Experiment [9] addresses Atrial natriuretic peptide receptor 2 (Homo sapiens) (UniProt P20594). Description: Natriuretic polypeptide receptor (hNpr2) antagonism - Pilot subtype selectivity assay (AID 1347050; calls by dose curve). The method, boiled down: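 Read-out: GloSensor luminescence (CCD imager), baseline vs post-stimulation. HEK293 cells expressing hNpr2; compounds pre-incubated 30-50 min at ambient temperature; hNppC 1 nM final, 20 min.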

The target of experiment [10] is T1, Tyrosine-protein phosphatase non-receptor type substrate 1 (Homo sapiens) + Leukocyte surface antigen CD47 (Homo sapiens) (UniProt P78324+Q08722). Description: CD47-SIRPalpha protein protein interaction - LANCE assay qHTS validation (AID 1347057; active = well fitted curve in the direction sought with a large enough effect in the signal ratio, with a control signal flat, not every such curve was filed as active; the % refers to the signal ratio). The method, boiled down:
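Inhibition of soluble CD47/SIRPalpha ectodomain association by titrated compounds, measured as 665/615 nm time-resolved FRET ratio after sequential 30 min room-temperature incubations.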
On the technique in general: In TR-FRET formats the signal depends on donor and acceptor labels being close together.

The target in experiment [11] is T1, Tyrosine-protein phosphatase non-receptor type substrate 1 (Homo sapiens) + Leukocyte surface antigen CD47 (Homo sapiens). Description: CD47-SIRPalpha protein protein interaction - HTRF assay qHTS validation (AID 1347058; active = well fitted curve in the direction sought with a large enough effect in the signal ratio, not every such curve was filed as active; the % refers to the signal ratio). The method, boiled down: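 Soluble extracellular domains (6His-CD47, Avi-tag-biotinylated SIRPalpha) in PBS pH 7.4 with 0.05% IGEPAL CA-630. Compounds were preincubated 30 min at RT with CD47 and anti-His-Eu, then SIRPalpha and SAV-XL665 were added. TR-FRET 665/615 ratio.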

For experiment [12] the target is unchanged. Description: CD47-SIRPalpha protein protein interaction - Alpha assay qHTS validation (AID 1347059).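 Also: bead proximity luminescence from CD47 binding SIRPalpha after compound preincubation with SIRPalpha.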 The method, boiled down:
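In PBS (pH 7.4) with 0.05% IGEPAL CA-630, compound is preincubated with biotin-Avi-SIRPalpha ectodomain before His-CD47 ectodomain and affinity beads are added. Light-protected room-temperature incubations; AlphaScreen readout.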

The target of experiment [13] is Parathyroid hormone/parathyroid hormone-related peptide receptor (Homo sapiens) (UniProt Q03431). Description: qHTS for PTHR1 Agonists: Optimization Screen against the NCGC LOPAC library (AID 1347079).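 Also: GloSensor cAMP luminescence in HEK-293 GP2 cells expressing human PTHR1 with IBMX.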 The method, boiled down: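 Signal increase flags agonism. GP2 cells, derived from HEK-293, express human PTHR1 and a GloSensor cAMP construct.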
Experiment [14] in a line: qHTS assay to identify small molecule inhibitors of chordoma cells - UCH-1 (AID 1259355). Also: nearly all actives have a fitted effect of over 55% in size. Also: potency is read from the fitted curve at half-maximal effect. The method, boiled down:
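A 48hr growth-inhibition format: each drug tested at 15 concentrations together with added auranofin, camptothecin, doxorubicin, rubitecan and topotecan, with cell viability quantified as CellTiter-Glo luminescence.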

T1 sequence (P78324 whole entry, looked up, the tested form may be a part): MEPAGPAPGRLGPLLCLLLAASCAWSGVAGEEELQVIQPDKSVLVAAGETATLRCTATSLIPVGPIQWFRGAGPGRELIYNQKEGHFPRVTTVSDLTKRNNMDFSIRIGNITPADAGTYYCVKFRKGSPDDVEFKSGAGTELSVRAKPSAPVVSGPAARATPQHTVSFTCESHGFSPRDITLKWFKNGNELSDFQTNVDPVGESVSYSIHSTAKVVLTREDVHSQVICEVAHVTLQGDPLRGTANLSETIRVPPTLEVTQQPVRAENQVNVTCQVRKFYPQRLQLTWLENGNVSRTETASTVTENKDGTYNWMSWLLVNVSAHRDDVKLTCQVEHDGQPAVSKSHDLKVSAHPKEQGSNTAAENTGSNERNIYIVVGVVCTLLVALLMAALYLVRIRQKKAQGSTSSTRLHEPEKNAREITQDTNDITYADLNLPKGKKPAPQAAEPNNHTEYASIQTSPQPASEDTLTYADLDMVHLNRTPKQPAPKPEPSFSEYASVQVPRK
T1 sequence (Q08722 whole entry, looked up, the tested form may be a part): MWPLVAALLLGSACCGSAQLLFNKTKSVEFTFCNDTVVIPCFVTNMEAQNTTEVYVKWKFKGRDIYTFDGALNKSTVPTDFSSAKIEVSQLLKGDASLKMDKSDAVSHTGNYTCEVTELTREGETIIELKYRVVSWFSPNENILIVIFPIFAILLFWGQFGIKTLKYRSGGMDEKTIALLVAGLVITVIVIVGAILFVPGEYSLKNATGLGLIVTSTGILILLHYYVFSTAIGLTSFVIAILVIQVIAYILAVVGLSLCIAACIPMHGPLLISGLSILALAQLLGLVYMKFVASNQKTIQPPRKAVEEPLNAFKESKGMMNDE
Atrial natriuretic peptide receptor 2 (Homo sapiens), sequence (P20594 whole entry, looked up): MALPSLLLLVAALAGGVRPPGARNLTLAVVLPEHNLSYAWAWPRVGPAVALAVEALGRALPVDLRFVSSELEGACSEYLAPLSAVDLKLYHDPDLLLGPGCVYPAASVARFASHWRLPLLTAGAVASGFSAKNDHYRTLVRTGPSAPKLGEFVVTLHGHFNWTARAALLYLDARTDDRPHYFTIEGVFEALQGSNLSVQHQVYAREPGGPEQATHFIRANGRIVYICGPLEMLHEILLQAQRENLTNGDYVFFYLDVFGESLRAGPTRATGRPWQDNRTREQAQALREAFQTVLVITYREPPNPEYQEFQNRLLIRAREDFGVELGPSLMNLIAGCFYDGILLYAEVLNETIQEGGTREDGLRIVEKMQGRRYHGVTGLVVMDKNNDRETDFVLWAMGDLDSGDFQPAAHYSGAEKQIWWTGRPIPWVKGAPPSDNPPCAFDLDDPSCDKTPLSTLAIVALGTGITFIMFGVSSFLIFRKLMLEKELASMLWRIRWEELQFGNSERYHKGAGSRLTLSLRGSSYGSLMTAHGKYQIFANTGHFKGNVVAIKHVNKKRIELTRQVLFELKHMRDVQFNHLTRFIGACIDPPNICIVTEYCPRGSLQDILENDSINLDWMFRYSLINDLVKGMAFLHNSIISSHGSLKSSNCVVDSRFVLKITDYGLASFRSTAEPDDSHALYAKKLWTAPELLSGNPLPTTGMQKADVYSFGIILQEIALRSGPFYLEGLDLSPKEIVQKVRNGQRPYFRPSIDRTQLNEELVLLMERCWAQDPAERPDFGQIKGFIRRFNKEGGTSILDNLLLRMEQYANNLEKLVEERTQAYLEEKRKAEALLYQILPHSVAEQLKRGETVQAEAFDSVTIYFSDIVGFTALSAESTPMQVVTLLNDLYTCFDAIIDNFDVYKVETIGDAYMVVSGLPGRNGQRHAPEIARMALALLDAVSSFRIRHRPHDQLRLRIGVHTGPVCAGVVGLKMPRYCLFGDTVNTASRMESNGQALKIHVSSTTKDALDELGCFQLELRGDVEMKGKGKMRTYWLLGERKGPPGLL
Atrial natriuretic peptide receptor 1 (Homo sapiens), sequence (P16066 whole entry, looked up): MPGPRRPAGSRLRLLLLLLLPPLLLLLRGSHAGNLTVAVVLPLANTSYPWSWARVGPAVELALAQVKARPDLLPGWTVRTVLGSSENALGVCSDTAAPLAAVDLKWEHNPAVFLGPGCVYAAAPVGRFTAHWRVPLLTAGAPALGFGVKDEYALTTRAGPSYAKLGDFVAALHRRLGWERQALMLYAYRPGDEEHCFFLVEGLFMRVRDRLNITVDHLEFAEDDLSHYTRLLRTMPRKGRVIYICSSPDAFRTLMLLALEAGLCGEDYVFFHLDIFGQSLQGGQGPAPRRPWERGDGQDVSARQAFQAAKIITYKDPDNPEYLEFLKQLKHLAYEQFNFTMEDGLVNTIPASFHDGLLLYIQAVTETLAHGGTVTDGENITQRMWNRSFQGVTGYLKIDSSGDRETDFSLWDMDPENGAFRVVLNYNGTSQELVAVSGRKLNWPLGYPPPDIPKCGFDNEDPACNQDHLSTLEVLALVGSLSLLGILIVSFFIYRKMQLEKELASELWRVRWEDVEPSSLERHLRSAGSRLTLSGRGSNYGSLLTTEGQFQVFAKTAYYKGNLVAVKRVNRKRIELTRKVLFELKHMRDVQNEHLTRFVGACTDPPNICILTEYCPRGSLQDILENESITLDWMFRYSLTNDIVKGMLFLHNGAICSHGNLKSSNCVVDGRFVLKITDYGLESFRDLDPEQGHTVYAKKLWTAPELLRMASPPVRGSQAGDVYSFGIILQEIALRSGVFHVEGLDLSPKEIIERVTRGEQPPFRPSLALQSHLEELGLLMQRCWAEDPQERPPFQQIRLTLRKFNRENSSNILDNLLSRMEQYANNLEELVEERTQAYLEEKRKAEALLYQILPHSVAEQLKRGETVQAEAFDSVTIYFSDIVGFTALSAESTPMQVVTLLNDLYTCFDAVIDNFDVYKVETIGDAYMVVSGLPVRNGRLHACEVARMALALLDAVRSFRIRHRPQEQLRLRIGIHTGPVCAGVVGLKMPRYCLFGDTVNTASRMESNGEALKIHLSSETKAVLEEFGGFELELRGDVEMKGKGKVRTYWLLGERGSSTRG
Parathyroid hormone/parathyroid hormone-related peptide receptor (Homo sapiens), sequence (Q03431 whole entry, looked up): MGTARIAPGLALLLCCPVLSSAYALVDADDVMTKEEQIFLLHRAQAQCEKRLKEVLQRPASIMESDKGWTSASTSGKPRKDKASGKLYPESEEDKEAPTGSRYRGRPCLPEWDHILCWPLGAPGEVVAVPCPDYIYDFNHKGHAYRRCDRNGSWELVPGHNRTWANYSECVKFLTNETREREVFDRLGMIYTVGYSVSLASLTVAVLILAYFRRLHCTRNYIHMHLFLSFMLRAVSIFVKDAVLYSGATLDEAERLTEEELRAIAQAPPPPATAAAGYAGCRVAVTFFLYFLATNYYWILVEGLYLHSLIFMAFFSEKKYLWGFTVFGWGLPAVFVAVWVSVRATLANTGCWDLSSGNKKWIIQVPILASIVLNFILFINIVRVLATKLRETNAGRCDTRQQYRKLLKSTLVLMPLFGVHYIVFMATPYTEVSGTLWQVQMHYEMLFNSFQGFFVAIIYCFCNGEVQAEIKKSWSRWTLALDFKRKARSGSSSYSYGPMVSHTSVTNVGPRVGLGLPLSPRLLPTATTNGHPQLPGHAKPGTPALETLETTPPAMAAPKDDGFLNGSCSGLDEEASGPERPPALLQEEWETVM

For `CC(=O)OCC(=O)[C@@]1(O)[C@H](C)C[C@H]2[C@@H]3CCC4=CC(=O)C=C[C@]4(C)[C@@]3(F)[C@@H](O)C[C@@]21C`, the call in experiment [1], in experiment [2] and in experiment [4] was inactive. Also, the Potency result in experiment [3], in experiment [5], in [6] and in experiment [7] was “inactive” in each case.
Consider `Nc1cc(Cl)c(NC2=NCCN2)c(Cl)c1`, for which the result in experiment [1], in experiment [2], in [8], in experiment [9], in experiment [10] and in experiment [11] was inactive. Also, the compound was classed as inactive in [13]. In addition, the Potency result in experiment [3], in experiment [5], in experiment [6] and in experiment [12] was “inactive” in each case.
Turning to `NC(CO)(CO)CO`, the compound was called inactive in experiment [1] and in experiment [2]. For the same compound, the Potency entry in experiment [3], in [5], in experiment [6] and in experiment [7] was “inactive” in each case.
As to `CC(=O)O[C@]1(C(C)=O)CC[C@H]2[C@@H]3C[C@H](C)C4=CC(=O)CC[C@]4(C)[C@H]3CC[C@@]21C`, the call in experiment [1], in experiment [2] and in [4] was inactive. The Potency result in experiment [3], in experiment [6] and in experiment [7] was “inactive” throughout. Besides, in experiment [5], the Potency was 10.3 µM (active).
Regarding `CC1(C)CCC(NC(=O)[C@@H](N)CCC(=O)O)CC1`, the compound was classed as inactive in experiment [1], in [2], in experiment [8], in experiment [9], in experiment [10] and in experiment [11]. Moreover, the outcome in experiment [13] was inactive. Besides, the Potency result in experiment [3], in experiment [5], in experiment [6] and in experiment [12] was “inactive” throughout.
In the case of `COc1ccc(CN2CCN(C(c3ccc(F)cc3)c3ccc(F)cc3)CC2)c(OC)c1OC`, the outcome in experiment [1] and in experiment [2] was inactive. In addition, the Potency entry in experiment [3] was “inactive”. Besides, the Potency in experiment [5] is 23.1 µM (active).
As for `CCN1CCC[C@H]1CNC(=O)c1c(OC)ccc(Br)c1OC`, the compound was called inactive in [1] and in experiment [2]. Further, the Potency entry in [14], in experiment [6] and in experiment [7] was “inactive” each time.
With `O=C(O)c1cc2cc(Cc3cccnc3)ccc2o1`, the compound was called inactive in [1], in [2], in [8], in experiment [9], in [10] and in [11]. In addition, in [13], the compound was called inactive. Further, the Potency result in [3], in experiment [5], in [6] and in [12] was “inactive” throughout.
Take `CN1CCN(CCCN2c3ccccc3Sc3ccc(S(=O)(=O)N(C)C)cc32)CC1`: the outcome in experiment [1] and in experiment [2] was inactive. In addition, the Potency entry in experiment [14], in experiment [6] and in experiment [7] was “inactive” each time.
Turning to `C[n+]1c2cc(N)ccc2cc2ccc(N)cc21` (tested in a mixture with another compound), the result in [1] and in experiment [2] was inactive. The Potency in experiment [14] was 15.8 µM (active); in [7], 14.9 µM (active).
Take `Oc1ccc(Cl)c2cccnc12`: the compound was called inactive in experiment [1] and in experiment [2]. Besides, the Potency result in [3] and in experiment [5] was “inactive” in each case.
`CCOC(=O)[C@H](CCc1ccccc1)N[C@@H](C)C(=O)N1Cc2ccccc2C[C@H]1C(=O)O`: the compound was called inactive in experiment [1] and in experiment [2]. For the same compound, the Potency result in experiment [3], in experiment [5], in experiment [6] and in experiment [7] was “inactive” throughout.
`C1CCc2nnnn2CC1`: the compound was called inactive in experiment [1], in experiment [2], in experiment [8], in experiment [9], in experiment [10] and in experiment [11]. In addition, the Potency result in [3], in experiment [5], in experiment [6] and in experiment [12] was “inactive” in each case.
For `CC(O)C(=O)O` (stereo not drawn), the call in [1] and in experiment [2] was inactive. The Potency entry in experiment [3], in experiment [5], in experiment [6] and in experiment [7] was “inactive” in each case.
As for `Oc1ccc(O)cc1`, the outcome in [1], in experiment [2], in experiment [8], in experiment [9], in experiment [10] and in experiment [11] was inactive. In addition, in experiment [13], the outcome was inactive. Besides, the Potency result in experiment [3], in experiment [5], in [6] and in experiment [12] was “inactive” in each case.

For the origin of these results see PubChem BioAssay (NCATS).
